Experimental data published in PubChem BioAssay (NCI).
About 83,000 compounds went through this panel and 20% of them were active in at least one assay; those are over-represented in the sample as a whole.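 Single-dose data. Exposure time 48 hours. Values below 10 considered active.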 Unmarked numbers belong to inactive results. Activity calls are given as the source filed them.

Columns and labels:
Assay in all cases: NCI-60 one-dose screen, 48 h (100 = growth as untreated, 0 = no growth, -100 = all killed)
Details in all cases: 10 µM unless noted
HT29 colon = tested on: HT29 colon
SNB-75 CNS = tested on: SNB-75 CNS
SNB-19 CNS = tested on: SNB-19 CNS
U251 CNS = tested on: U251 CNS
PC-3 prostate = tested on: PC-3 prostate
SK-MEL-5 melanoma = tested on: SK-MEL-5 melanoma
UACC-62 melanoma = tested on: UACC-62 melanoma
LOX IMVI melanoma = tested on: LOX IMVI melanoma
SK-MEL-28 melanoma = tested on: SK-MEL-28 melanoma
SK-MEL-2 melanoma = tested on: SK-MEL-2 melanoma
EKVX NSCLC = tested on: EKVX NSCLC
SN12C renal = tested on: SN12C renal
UO-31 renal = tested on: UO-31 renal
TK-10 renal = tested on: TK-10 renal
ACHN renal = tested on: ACHN renal
CAKI-1 renal = tested on: CAKI-1 renal
A498 renal = tested on: A498 renal
CCRF-CEM leukemia = tested on: CCRF-CEM leukemia
MOLT-4 leukemia = tested on: MOLT-4 leukemia

SMILES	growth (HT29 colon)	growth (SNB-75 CNS)	growth (SNB-19 CNS)	growth (U251 CNS)	growth (PC-3 prostate)	growth (SK-MEL-5 melanoma)	growth (UACC-62 melanoma)	growth (LOX IMVI melanoma)	growth (SK-MEL-28 melanoma)	growth (SK-MEL-2 melanoma)	growth (EKVX NSCLC)	growth (SN12C renal)	growth (UO-31 renal)	growth (TK-10 renal) [%]	growth (ACHN renal)	growth (CAKI-1 renal)	growth (A498 renal)	growth (CCRF-CEM leukemia)	growth (MOLT-4 leukemia)
Cn1cc(-c2ccc3c(Nc4cccc(NC(=O)Nc5cccc(F)c5)c4)ncnc3c2)cn1	32.8%	43.8%	65%	28.4%	33.6%	41.4%	32.4%	41.9%	49.6%	43.2%	53%	30.1%	23.7%	39.4	15.2%	39.8%	41.9%	4.27% (active)	14.3%
O=C(/C=C/c1ccco1)Nc1ncc(Cc2ccc(F)cc2)s1	7.2% (active)	19.9%	48%	22.6%	30.2%	25.9%	16.8%	28.9%	48%	48.8%	29.1%	28.5%	47.6%	62.3	40.2%	34.4%	19.3%	21.9%	20.9%
CCN=c1sc2c(n1NC(=O)c1cc3ccc1CCc1ccc(cc1)CC3)C(=O)c1ccccc1C2=O	49%	-98.2% (active)	-74.3% (active)	-81.5% (active)	-2.79% (active)	-96.9% (active)	-54% (active)	-83.9% (active)	-81.2% (active)	-40.6% (active)	-61.3% (active)	-91.2% (active)		88.6	-90.2% (active)	8.85% (active)	51.6%	-16% (active)	-32.8% (active)
CCc1ccc(Cc2cnc(NC(=O)c3cc(C)oc3C)s2)cc1	10.8%	-4.36% (active)	37.1%	33.3%	37.7%	36.8%	25.3%	41.3%	59.5%	59.4%	39.6%	45.1%	43.6%	60.1	48.7%	22.2%	8.18% (active)	28.5%	29.2%
C=C(c1ccc(C(=O)O)c(F)c1)c1cc2c(cc1C)C(C)(C)C=CC2(C)C	80.7%		67.9%	65.7%	70.3%	69.7%	81.1%	81.4%	98.4%		69.9%	83.1%		94.4	83.4%	81.7%	75.8%	85.3%	87.3%
O=C(COc1ccc(/C=C2\Oc3ccccc3C2=O)cc1)Nc1nccs1	107%	51.3%	102%	90.9%	78.7%	105%	90.6%	85.1%	129%	93.6%	84%	90.3%	-39.8% (active)	134	107%	68.9%	116%	0% (active)	42.3%
O=c1cc(-c2nccc3c2[nH]c2ccccc23)c2cc(Cl)ccc2o1	7.6% (active)	39.8%	43.7%	29.6%	30.7%	32.1%	45.5%	50.1%	64.6%	30.2%	62.1%	62.4%	58.1%	85.3	47.3%	54.6%	31.8%	31.2%	44.3%
